Results on 31 compounds are retold here after PubChem BioAssay (EPA / NIEHS).

Results filed as inconclusive are left out. The source made the active and inactive calls. How the source made its calls, unless noted: active means hit-call score of the fitted dose curve at least 0.9, where 1 is the maximum; inconclusive means response in the unintended direction; inactive means score below 0.9.

A short description of assay [1]: Tanguay_ZF_120hpf_CIRC_legacy: (Legacy) Oregon State University Tanguay Lab 120 Hour Post-fertilization zebrafish Assay for Circulatory Malformation (AID 2283651). An outline of the steps:
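Read-out: presence or absence of circulatory malformation at 120 hpf, scored by brightfield microscopy, fitted in the gain-of-signal direction against DMSO baseline. Wild-type 5D larvae were exposed from 6 hpf after enzymatic chorion removal.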

Assay [2] is described as follows: Tanguay_ZF_120hpf_TRUN_legacy: (Legacy) Oregon State University Tanguay Lab 120 Hour Post-fertilization zebrafish Assay for Truncated Body (AID 2283655). A digest of the protocol:
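Tropical 5D wild-type embryos, dechorionated with pronase at 4 hpf, were placed singly in wells at 6 hpf and statically exposed at 28C until 120 hpf, final DMSO 0.64%. Truncated body was scored present/absent by brightfield microscopy.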

Assay [3] is described as follows: Tanguay_ZF_120hpf_NC_legacy: (Legacy) Oregon State University Tanguay Lab 120 Hour Post-fertilization zebrafish Assay for Notochord and Tail Malformation (AID 2283656). A digest of the protocol:
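Dechorionated Tropical 5D wild-type zebrafish embryos, one per well from 6 hpf, statically exposed to 120 hpf at 28C in 0.64% DMSO final. Notochord distortion scored present/absent by brightfield; dead embryos excluded.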

Read-out in assay [4]: Broad substrate specificity ATP-binding cassette transporter ABCG2 (Homo sapiens) (UniProt Q9UNQ0)
Description: CLD_ABCG2_6hr: CellzDirect (CLD) Gene Expression Assay for ABC Transporter (ABCG2) at 6 hours (AID 2283660). An outline of the steps: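 Primary human hepatocytes dosed daily with chemicals at multiple concentrations (0.2% DMSO vehicle), harvested 6 h after dosing. ABCG2 mRNA induction read by quantitative nuclease protection assay (qNPA) chemiluminescence; gain of signal fitted against DMSO baseline.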

Read-out in assay [5]: solute carrier (SLC22A6), SLC22A6 (gene 9356)
Description: LTEA_HepaRG_SLC22A6: Life Technologies and Expression Analysis (LTEA) Assay for solute carrier (SLC22A6) using HepaRG (AID 2283653; active means hit-call score of the fitted dose curve at least 0.9, where 1 is the maximum; inactive means score below 0.9). As to conditions: mRNA level, 48 h; actives raise or lower the signal. A digest of the protocol: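 Differentiated human HepaRG cells were exposed for 48 h in serum-free induction medium to eight concentrations (top 100 uM, half-log steps, 0.5% DMSO), in duplicate. SLC22A6 mRNA was quantified by qRT-PCR, normalised to ACTB, GAPDH and POLR2A, and fitted bidirectionally against DMSO.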

Read-out in assay [6]: solute carrier (SLC10A1), SLC10A1 (gene 6554)
The assay can be described thus: LTEA_HepaRG_SLC10A1: Life Technologies and Expression Analysis (LTEA) Assay for solute carrier (SLC10A1) using HepaRG (AID 2283657; active means hit-call score of the fitted dose curve at least 0.9, where 1 is the maximum; inactive means score below 0.9). The note with it: mRNA level, 48 h; actives raise or lower the signal. A digest of the protocol: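 Differentiated HepaRG cells were plated 48 h, then exposed in serum-free induction medium for 48 h to 8 concentrations (top 100 uM, half-log steps, 0.5% DMSO). SLC10A1 mRNA was quantified by qRT-PCR normalized to ACTB, GAPDH, POLR2A; bidirectional fit versus DMSO.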

Read-out in assay [7]: ABC Transporter (ABCB1), ABCB1 (gene 5243)
The assay can be described thus: CLD_ABCB1_6hr: CellzDirect (CLD) Gene Expression Assay for ABC Transporter (ABCB1) at 6 hours (AID 2283659).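 Further: hits raise ABCB1 transcript above the DMSO vehicle baseline.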 A digest of the protocol:
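Primary human hepatocytes (two donor preparations) dosed daily for two days with chemicals at multiple concentrations, 0.2% DMSO vehicle; harvested 6 h post-dose. ABCB1 mRNA induction quantified by qNPA chemiluminescence; gain-of-signal fitted versus DMSO.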

Read-out in assay [8]: kallikrein-3 (KLK3), KLK3 (gene 354)
Description: LTEA_HepaRG_KLK3: Life Technologies and Expression Analysis (LTEA) Assay for kallikrein-3 (KLK3) using HepaRG (AID 2283652; active means hit-call score of the fitted dose curve at least 0.9, where 1 is the maximum; inactive means score below 0.9). As to conditions: mRNA level, 48 h; actives raise or lower the signal. On the procedure: LTEA_HepaRG is a cell based, multiplexed-readout assay that uses HepaRG, a human liver cell line, with measurements taken at 48 hours after chemical dosing on a 96-well plate.LTEA_HepaRG_KLK3 is one of 102 assay component(s) measured in the LTEA HepaRG cell culture assay. It is a marker of Cellular remodeling.Data from the assay component LTEA_HepaRG_KLK3 was analyzed into 1 endpoint. This assay endpoint, LTEA_HepaRG_KLK3, was analyzed with bidirectional fitting relative to DMSO as the negative control and baseline of activity. Using a type of inducible reporter, measures of mRNA induction for gain or loss-of-signal activity can be used to understand regulation of transcription factor activity. To generalize the intended target to other relatable targets, this assay endpoint is annotated to the protease intended target family, where the subfamily is Cellular remodeling.
A total of 1060 chemcials from the ToxCast library were tested in eight-point concentration-response experiments. Cell culture and cytotoxicity assays were conducted at Thermo Fisher Scientific's Custom Services facility (Madison, WI). A single lot of human HepaRG cells (Thermo Fisher Scientific, Frederick, MD) was used for the cell culture experiments. 96-well format collagen type I coated plates of human HepaRG cells were prepared using established methods. Briefly, cryopreserved HepaRG cells were thawed, plated at a density of approximately 100,000 cells/well in HepaRG Thaw, Plate, and General Purpose media (HPRG770, Thermo Fisher Scientific), and incubated for 48 hours. […] Fluidigm's 96.96 Dynamic ArrayTM (Fluidigm, Amsterdam, the Netherlands) technology was used for gene expression analyses by quantitative reverse transcription polymerase chain reaction (qRT-PCR, performed by Quintiles/Expression Analysis, Durham, NC)89. […]

Chain of Broad substrate specificity ATP-binding cassette transporter ABCG2 (Homo sapiens) (Q9UNQ0 whole entry, looked up): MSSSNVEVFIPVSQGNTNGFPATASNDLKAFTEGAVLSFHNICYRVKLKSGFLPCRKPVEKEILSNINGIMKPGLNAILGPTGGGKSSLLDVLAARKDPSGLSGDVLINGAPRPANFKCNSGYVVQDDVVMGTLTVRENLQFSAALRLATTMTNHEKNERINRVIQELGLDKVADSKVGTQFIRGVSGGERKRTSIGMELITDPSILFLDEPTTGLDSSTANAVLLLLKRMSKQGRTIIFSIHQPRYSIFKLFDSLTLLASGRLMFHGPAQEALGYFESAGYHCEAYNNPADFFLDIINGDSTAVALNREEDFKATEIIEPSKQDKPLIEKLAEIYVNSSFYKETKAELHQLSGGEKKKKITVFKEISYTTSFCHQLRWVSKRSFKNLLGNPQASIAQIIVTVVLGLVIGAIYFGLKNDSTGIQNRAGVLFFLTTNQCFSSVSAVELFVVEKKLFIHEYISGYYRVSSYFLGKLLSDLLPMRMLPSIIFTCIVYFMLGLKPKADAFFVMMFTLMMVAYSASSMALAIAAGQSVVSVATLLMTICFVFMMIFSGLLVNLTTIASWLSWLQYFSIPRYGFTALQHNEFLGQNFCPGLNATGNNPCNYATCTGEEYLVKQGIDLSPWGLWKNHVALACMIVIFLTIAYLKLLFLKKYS

For the compound `O=C(O)COc1ccc(Cl)cc1Cl`, the outcome in assay [1], in assay [2], in assay [3] and in assay [4] was inactive.

On to `N#Cc1c(Cl)c(Cl)c(Cl)c(C#N)c1Cl`, for which the outcome in assay [1], in assay [5] and in assay [3] was inactive. Also, the AC50 was 47.8 µM (active) in assay [2], 27.8 µM (active) in assay [6] and 20 µM (active) in assay [4].

Consider `CCC(C)(NC(=O)c1cc(Cl)c(C)c(Cl)c1)C(=O)CCl` (stereo not given), for which the call in assay [1], in assay [2], in assay [3] and in assay [4] was inactive.

For `O=C(O)CCCOc1ccc(Cl)cc1Cl`, the result in assay [1], in assay [2], in assay [3], in assay [7] and in assay [4] was inactive.

Consider `CC1(C)C(C=C(Cl)Cl)C1C(=O)OC(C#N)c1ccc(F)c(Oc2ccccc2)c1` (stereo not given), for which the outcome in assay [1], in assay [8], in assay [5], in assay [2] and in assay [4] was inactive. Further, in assay [6], the AC50 was 50 µM (active).

Regarding `Oc1cc(Cl)ccc1Oc1ccc(Cl)cc1Cl`, the compound was called inactive in assay [1], in assay [2] and in assay [3].

In the case of `CCC(C)Nc1c([N+](=O)[O-])cc(C(C)(C)C)cc1[N+](=O)[O-]` (stereo not given), the call in assay [5], in assay [2] and in assay [4] was inactive. For the same compound, in assay [6], the AC50 was 72.9 µM (active).

For `CCOCN(C(=O)CCl)c1c(C)cccc1CC`, the compound was classed as inactive in assay [1], in assay [3] and in assay [4]. Also, the AC50 in assay [2] is 47.5 µM (active).

`CC(C)(C)C(O)/C(=C\c1ccc(Cl)cc1Cl)n1cncn1` (stereo not given): the result in assay [1], in assay [2] and in assay [4] was inactive.

`O=C1c2ccccc2C(=O)N1SC(Cl)(Cl)Cl`: the compound was classed as inactive in assay [5], in assay [2], in assay [3], in assay [6] and in assay [4].

As for `OCCOc1ccccc1`, the compound was classed as inactive in assay [1] and in assay [4].

On to `COc1nn(CSP(=S)(OC)OC)c(=O)s1`, for which the outcome in assay [2] and in assay [3] was inactive.

With `C[C@H]1[C@H](c2ccc(Cl)cc2)SC(=O)N1C(=O)NC1CCCCC1`, the compound was called inactive in assay [2], in assay [3] and in assay [4].

As to `CC[C@H](C)[C@H]1O[C@]2(C=C[C@@H]1C)C[C@@H]1C[C@@H](C/C=C(\C)[C@@H](O[C@H]3C[C@H](OC)[C@@H](O[C@H]4C[C@H](OC)[C@@H](O)[C@H](C)O4)[C@H](C)O3)[C@@H](C)/C=C/C=C3\CO[C@@H]4[C@H](O)C(C)=C[C@@H](C(=O)O1)[C@]34O)O2` (tested in a mixture with another compound), the result in assay [1], in assay [2], in assay [3] and in assay [4] was inactive.

Take `COC(=O)c1ccccc1CS(=O)(=O)NC(=O)Nc1nc(OC)cc(OC)n1`: the call in assay [4] was inactive.

As for `Oc1ccc(Cl)cc1Cc1ccccc1`, the compound was classed as inactive in assay [1], in assay [2], in assay [3] and in assay [4].

Consider `COP(=O)(OC)OC=C(Cl)Cl`, for which the result in assay [1], in assay [3] and in assay [4] was inactive.

Take `COc1cc(OC)nc(NC(=O)NS(=O)(=O)c2cc(NC=O)ccc2C(=O)N(C)C)n1`: the compound was classed as inactive in assay [4].

For `CNC(=O)Oc1cccc(N=CN(C)C)c1`, the compound was called inactive in assay [2], in assay [3] and in assay [4].

Turning to `CCOc1nc(NC)nc(NC(=O)NS(=O)(=O)c2ccccc2C(=O)OC)n1`, in assay [4], the call was inactive.

Take `C#CCN1C(=O)COc2cc(F)c(N3C(=O)C4=C(CCCC4)C3=O)cc21`: the call in assay [1] and in assay [3] was inactive.

Consider `COC(=O)c1ccccc1S(=O)(=O)NC(=O)N(C)c1nc(C)nc(OC)n1`, for which, in assay [4], the outcome was inactive.

With `N#CN`, the result in assay [1], in assay [2] and in assay [4] was inactive.

Turning to `CNC(=O)CSP(=S)(OC)OC`, the compound was classed as inactive in assay [1] and in assay [3].

With `CCc1ccc(C(=O)NN(C(=O)c2cc(C)cc(C)c2)C(C)(C)C)cc1`, the compound was classed as inactive in assay [2], in assay [3] and in assay [4].

Turning to `CC(C)OC(=O)Nc1cccc(Cl)c1`, the compound was called inactive in assay [2], in assay [3] and in assay [4].

As to `O=S1OCC2C(CO1)C1(Cl)C(Cl)=C(Cl)C2(Cl)C1(Cl)Cl` (stereo not given), the compound was classed as inactive in assay [1], in assay [2] and in assay [4].

Turning to `CCC(C)(C)C(=O)OC1=C(c2ccc(Cl)cc2Cl)C(=O)OC12CCCCC2`, the compound was called inactive in assay [1], in assay [2] and in assay [4].

`CC(C)N(C(=O)COc1nnc(C(F)(F)F)s1)c1ccc(F)cc1`: the result in assay [1], in assay [2], in assay [7] and in assay [4] was inactive.

Take `CCS(=O)(=O)c1cccnc1S(=O)(=O)NC(=O)Nc1nc(OC)cc(OC)n1`: the result in assay [4] was inactive.

In the case of `CCN(CC)C(=O)SCc1ccc(Cl)cc1`, the call in assay [1] and in assay [3] was inactive.

The AC50 is the midpoint of the concentration-response curve, whichever way the signal moves.
